# Abs 340nm: compounds absorbing at 340 nm; compound absorbance at 340 nm, fold over control; fold change at 10 µM; 65,000 tested, under 10 active;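 active means at 10 µM dose, initial 340 nm absorbance at least 2 fold that of control wells; inactive means change under 2 fold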;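 further: initial absorbance extrapolated from kinetic A340 decline of NADH oxidation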
# M1 antag: blocks the rat M1 muscarinic receptor response to acetylcholine; B-score at 10 µM; 3.4% of 64,000 active; AID 628; CHO-M1 cells, Fluo-4 calcium, ACh EC80 antagonist mode; hits give low values;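 active means calcium fluorescence response, raw or row-and-column corrected B-score, differing from the plate sample mean either way at a set confidence level, mostly lower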
# Fluor 339 460: intrinsic fluorescence of library compounds, ex339/em460 – biochemical, MLSMR library, data from DPM-DC assay, artefact control, profiling panel | fluorescence fold increase at 10 µM | 5.5% of 65,000 active | compound autofluorescence, ex339/em460 nm, NADH buffer; hits give high values; 1 = no-compound wells, NADH background;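 active means at 10 µM, mean starting fluorescence two-fold or more over control wells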;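 further: signal is the first read of a kinetic run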
# BAP1 inh: inhibitors of human BAP1 deubiquitinase; Q92560; recombinant BAP1, Ub-AMC hydrolysis fluorescence kinetic; hits give low values; calls only at 20 µM; 0.48% of 72,000 active;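 active means activity remaining at or below 50% of control, provided the compound also passes the data quality filters; inactive means the rest, including low values that fail the filters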;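 further: 100% = DMSO wells rate and 0% = substrate alone blank rate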
# Target sequence (Q92560 whole entry, looked up): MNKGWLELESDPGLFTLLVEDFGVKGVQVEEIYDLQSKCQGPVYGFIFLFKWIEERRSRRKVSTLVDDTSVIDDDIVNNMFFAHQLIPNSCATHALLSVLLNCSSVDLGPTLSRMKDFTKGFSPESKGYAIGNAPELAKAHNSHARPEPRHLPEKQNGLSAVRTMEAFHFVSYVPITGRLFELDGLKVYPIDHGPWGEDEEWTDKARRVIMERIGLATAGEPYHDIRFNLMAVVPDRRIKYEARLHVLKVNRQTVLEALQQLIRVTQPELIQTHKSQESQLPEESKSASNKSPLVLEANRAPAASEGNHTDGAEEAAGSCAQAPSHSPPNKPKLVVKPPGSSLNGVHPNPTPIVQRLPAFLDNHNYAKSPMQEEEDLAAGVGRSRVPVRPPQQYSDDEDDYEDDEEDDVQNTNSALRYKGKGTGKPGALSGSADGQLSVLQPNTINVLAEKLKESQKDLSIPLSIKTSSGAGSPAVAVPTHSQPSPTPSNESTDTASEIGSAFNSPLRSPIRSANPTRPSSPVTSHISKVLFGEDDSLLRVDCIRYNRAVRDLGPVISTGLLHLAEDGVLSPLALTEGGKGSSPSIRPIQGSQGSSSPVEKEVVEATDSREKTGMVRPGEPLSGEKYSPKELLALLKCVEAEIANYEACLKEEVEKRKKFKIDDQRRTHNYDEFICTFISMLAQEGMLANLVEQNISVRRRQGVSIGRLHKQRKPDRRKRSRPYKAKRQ
# WNV NS2B-NS3 inh: inhibitors of West Nile virus NS2B-NS3 protease; 0.18% of 65,000 active; z-score (test concentration not listed); P06935; WNV NS2B-NS3 protease, fluorogenic substrate Ex360/Em465; hits give low values; AID 577; in the data active means z-score below about -3
# M1 ag: agonists of M1 muscarinic receptor; B-score at 10 µM; AID 626; CHO-M1 cells, Fluo-4 calcium fluorescence, agonist mode; hits give high values; 3% of 64,000 active;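 active means fluorescence rise, raw or as B-score row- and column-corrected plate score, outside the 99.7% band of its plate's samples, either direction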
# M1 agonist conf: rat M1 muscarinic agonism, confirmation | CHO-M1 cells, Fluo-4 calcium fluorescence, agonist mode; actives lie on both sides | 19% of 1,700 active | fluorescence change (max-min) at 10 µM | shares compounds with M1 ag;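 active means fluorescence change differs from the solvent-only DMSO control mean at a set confidence level in both duplicate runs; inconclusive means differs from solvent-only control mean in just one of two runs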;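 further: an EC20 dose of acetylcholine follows compound addition during the same imaging run; raw fluorescence intensity difference in instrument units with no normalization to controls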
# M4 agonist ctr: rat M4 muscarinic agonism, M1 counter-screen | shares compounds with M1 ag | CHO M4/Gqi5 cells, Fluo-4 calcium fluorescence, agonist mode; actives lie on both sides | fluorescence change (max-min) at 10 µM | 9% of 1,700 active;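 active means fluorescence change differing from the plate's solvent-only control wells at 99.7% confidence in both duplicates, whether higher or lower; inconclusive means differs from solvent controls in only one of two duplicates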
# * = called active by the depositor; i = inactive; ? = inconclusive; . = not tested or not shown. In the library only some 9.7% were active in any assay of this set; here they are far more common.
SMILES,Abs 340nm,M1 antag,Fluor 339 460,BAP1 inh,WNV NS2B-NS3 inh,M1 ag,M1 agonist conf,M4 agonist ctr
CCCn1nnnc1SCC(=O)Nc1nnc(CC)s1,1,-0.077,1.1,i,0.38,2.6*,-18,?
COc1ccc(OC)c(NC(=O)Cc2nn(C)c(=O)c3ccccc23)c1,1,-0.52,1.1,i,-0.49,-0.19,.,.
O=C(c1oc2ccccc2c1CSCc1ccccc1)N1CCN(c2ncccn2)CC1,1,-0.74,1,.,0.87,7*,-7.6,?
COc1ccc(CCNC(=O)C(C)N2C(=O)c3ccccc3C2=O)cc1OC (stereo not given),.,.,.,i,.,.,.,.
O=C(Nc1nnc(CCN2CCOCC2)s1)C1CCCCC1,1,0.024,1.1,i,0.67,-0.0075,.,.
O=C(Cn1ccc2ccccc2c1=O)NCCC(=O)N1CCN(C2CCCCC2)CC1,0.98,-0.86,1.1,i,-0.62,17*,-1.5,-25
COc1ccccc1C(=O)Nc1cccc(Cl)c1,.,.,.,i,.,.,.,.
CCOC(=O)c1cccc(NC(=O)C(C(C)C)N2C(=O)c3ccccc3C2=O)c1 (stereo not given),.,.,.,i,.,.,.,.
COc1ccc(-n2nnnc2SCC(=O)c2ccc(O)c(O)c2)cc1,1,-0.0092,1,i,-1.2,11*,-7.3,-54
CCOC(=O)N1CCN(C2=Nc3cccc4cccc2c34)CC1,1,-11*,1.4,i,0.01,8.5*,107*,?
O=C(O)c1cc(C(c2ccc(O)c(C(=O)O)c2)C(Cl)(Cl)Cl)ccc1O,.,.,.,i,.,.,.,.
CC(C)C(c1nnnn1C1CCCC1)N(C)C1CCCCC1 (stereo not given),1,-0.09,1.1,i,0.04,9.7*,-3.3,-17
O=C(N1CCCC1)n1c(Cc2ccccc2)nc2ccccc21,1,1.4,1.1,i,-0.47,6.4*,?,-82*
OC(COc1ccccc1Cl)CN1CCN(CC(O)COc2ccccc2Cl)CC1 (stereo not given),1,-0.49,1.1,i,-0.54,5.2*,-13,?
CCOC(=O)COc1ccc(S(=O)(=O)NCc2ccncc2)cc1,1.1,-2.4,1.1,i,1.5,7.6*,-6.9,?
O=C(Nc1ccccc1)Nc1ccc(S(=O)(=O)N2CCCCC2)cc1,1.1,-0.67,1.1,i,0.26,3.5*,-14,-28
COc1ccc(CCNc2c(C)c(C)nc3ncnn23)cc1,0.98,-1.2*,1.1,i,-1.5,3.3*,15,-38
CN1CCN(C(=O)CSc2nc(-c3cccs3)cc(-c3cccs3)c2C#N)CC1,1.1,-1.1,2.8*,i,-1.8,5.7*,-1.4,-16
COc1cc(N)ccc1Cc1ccc(N)cc1OC,1,1.1,1.1,i,-0.82,3.7*,-19,-27
O=C(Oc1ccc(-c2ccccc2)cc1)c1ccc([N+](=O)[O-])cc1,.,.,.,i,.,.,.,.
CCN(CC)S(=O)(=O)c1ccc(C(=O)Nc2nc3c(cc4c5c(cccc53)CC4)s2)cc1,.,.,.,i,.,.,.,.
CCCc1cc(=O)oc2cc3oc(C)c(C)c3cc12,1,-0.38,1.5,i,0.06,0.44,.,.
Cc1cc(OC(=O)c2ccccc2)cc2c(=O)c3ccccc3sc12,.,.,.,i,.,.,.,.
O=C(O)CC1OC(=O)c2cc3c(cc21)C(=O)OC3CC(=O)O (stereo not given),.,.,.,i,.,.,.,.
Cc1cc(Nc2ccc(Cl)cc2)c2ccc3ccccc3c2n1,.,.,.,i,.,.,.,.
SMILES,Abs 340nm,M1 antag,Fluor 339 460,BAP1 inh,WNV NS2B-NS3 inh,M1 ag,M1 agonist conf,M4 agonist ctr
Cc1ccc(S(=O)(=O)c2c(N)n(Cc3ccco3)c3nc4ccccc4nc23)cc1,1.1,0.051,2.2*,.,0.86,12*,39,-10
CCOc1ccccc1NC(=O)C1=C(C)NC(=S)NC1c1cccc(Cl)c1 (stereo not given),.,.,.,i,.,.,.,.
O=c1[nH]c(CN2CCN(C/C=C/c3ccccc3)CC2)nc2cc(Cl)ccc12,1,-0.43,1.1,i,-0.76,-0.54,.,.
Cc1cc(-c2ccco2)c(C#N)c2nc3ccccc3n12,1.3,0.35,2.2*,.,0.93,11*,?,15
CC(=O)c1cccc(N2C(=O)c3ccc(Oc4cccc([N+](=O)[O-])c4)cc3C2=O)c1,.,.,.,i,.,.,.,.
CCNc1ccc(C(F)(F)F)c([N+](=O)[O-])c1,.,.,.,i,.,.,.,.
Cc1ccc(N2C(=O)C3ON(c4ccccc4)C(c4ccncc4)C3C2=O)cc1 (stereo not given),0.98,0.066,1.1,i,-0.12,0.75,.,.
c1ccc(CSc2nnnn2-c2ccc3c(c2)OCCO3)nc1,1,0.22,1.1,i,0.35,6.7*,-9.7,-24
O=C(C1CCN(Cc2cc(Cl)ccc2O)CC1)N1CCN(Cc2ccccc2)CC1,0.97,0.17,1.1,i,2,5.6*,?,-41
COc1ccc2[nH]c(=O)c(CN(Cc3nnnn3Cc3ccc(F)cc3)CC3CCCO3)cc2c1 (stereo not given),1,-0.15,2*,.,2,2.6*,-5.8,-17
Cc1ccsc1C1C=C(c2cccc(Br)c2)Nc2ncnn21 (stereo not given),1,-0.92,1.7,i,-1.3,34*,836*,793*
Cc1nn(C(=O)c2ccccc2)c2c1C(=O)CC(C)(C)C2,1,-0.035,1.1,i,0.73,9.7*,-8.5,?
CCOC(=O)c1nc(N2CCN(C(=O)OCC)CC2)c2c3c(sc2n1)CCCC3,1.1,-0.45,3.7*,.,-0.68,9.2*,?,-63
CC(=O)c1c(C)n(CC(=O)NCc2ccc3c(c2)OCO3)c2ccccc12,1.1,-0.49,1.1,i,0.14,3.4*,?,-37
CCN(CC)c1ccc2cc(-c3nc4ccccc4n3C)c(=O)oc2c1,1.1,0.056,2.1*,i,1,65*,280*,400*
CCOC(=O)C1CCN(CC(=O)Nc2c(C(=O)OC)[nH]c3cccc(C)c23)CC1,1.1,0.41,1.4,i,-1.5,-0.9,.,.
Fc1ccc(-c2nc3nc4ccccc4nc3n2Cc2ccco2)cc1,1.1,0.037,1.4,i,-0.91,0.17,.,.
O=C(CSc1nnc2sc3ccccc3n12)Nc1ccccc1Cl,.,.,.,i,.,.,.,.
CCOC(=O)SC1=N/C(=C\c2ccc(N(C)C)cc2)C(=O)S1,1,0.66,1,i,-0.46,10*,?,?
CN(C)c1oc(-c2ccccc2F)nc1C#N,1.1,-1.1,2.4*,i,0.37,8.3*,-14,-45
O=c1ccc2ccc(OCc3nnc(-c4ccccc4Br)o3)cc2o1,1,0.27,1.9,.,0.42,0.044,.,.
